Assay outcomes (PubChem BioAssay)
hDAT+cocaine = modulates human dopamine transporter uptake under cocaine; 110,000 compounds, 1.3% hits; AID 449768; LLC-PK1 hDAT cells, [14C]-dopamine uptake with cocaine IC80; actives deviate in either direction; B-score at 10 µM;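 active means Z score or B-score, a plate-position-corrected score, falls beyond the plate's 99.7% confidence bounds, in either direction; inactive means both scores lie inside the 99.7% bounds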
CYP2C9 act = increases human cytochrome P450 2C9 activity; P11712; recombinant CYP2C9, luciferin-H conversion, luminescence; active compounds read high; factor 1 = untreated enzyme, 0 = blocked; activation factor at 5 µM; 96,000 compounds, 1.4% hits; AID 1024;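 active means activation factor of 2 or more for CYP2C9 at a 5 µM dose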
CYP2C19 activ = activators of human cytochrome P450 2C19; recombinant CYP2C19, luciferin-H EGE luminescence; active compounds read high; 0 = fully inhibited enzyme, 1 = untreated enzyme; 96,000 tested, under 10 active; AID 1025; P33261; activation factor at 5 µM;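 active means activation factor of at least 2 at 5 µM in the primary screen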
Target sequence (P33261 whole entry, looked up): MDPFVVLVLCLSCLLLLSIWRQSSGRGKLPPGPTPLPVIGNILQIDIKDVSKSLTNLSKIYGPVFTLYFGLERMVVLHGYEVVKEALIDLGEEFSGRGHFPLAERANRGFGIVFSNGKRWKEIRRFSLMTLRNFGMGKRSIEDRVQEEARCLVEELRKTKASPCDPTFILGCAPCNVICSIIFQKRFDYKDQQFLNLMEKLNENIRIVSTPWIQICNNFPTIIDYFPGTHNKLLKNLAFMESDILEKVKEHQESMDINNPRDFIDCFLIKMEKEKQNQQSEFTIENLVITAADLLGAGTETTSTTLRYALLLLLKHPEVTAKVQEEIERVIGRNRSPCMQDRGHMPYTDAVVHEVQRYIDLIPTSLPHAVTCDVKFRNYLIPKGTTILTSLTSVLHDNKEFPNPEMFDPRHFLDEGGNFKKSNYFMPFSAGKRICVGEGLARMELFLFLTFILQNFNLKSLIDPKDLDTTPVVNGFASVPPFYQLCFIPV
D1 mod = allosterically modulates the human D1 dopamine receptor; B-score at 10 µM; P21728; 58,000 compounds, 5.9% hits; AID 641; HEK293 D1, CRE-luciferase, dopamine EC30 potentiation; actives deviate in either direction;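 active means luminescence count or its row- and column-corrected plate score outside the 99.7% band of the plate's sample wells, on either side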
CYP2C9 inhib = inhibitors of human CYP2C9. P11712. 96,000 compounds, 20% hits. inhibition, % at 5 µM. CYP2C9 Supersomes, luciferin-H conversion, luminescence;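 active means blocking of liver enzyme CYP2C9 beyond about 50% at 5 µM, limit read from the data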
CYP2C19 inhib = inhibitors of human CYP2C19 | P33261 | inhibition, % at 5 µM | 96,000 compounds, 21% hits | CYP2C19 Supersomes, luciferin-H EGE luminescence, 30 min;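 active means CYP2C19 inhibition above a set limit at 5 µM in the primary screen, cut at about 50% in these data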
Each line names hits and unclear results; the compound was inactive in the other large screens. Hits are enriched below; roughly 28% of the tested compounds scored in any of these assays.

CC(=O)Nc1cccc(-c2csc(Nc3cc(C)ccn3)n2)c1	hDAT+cocaine 3.1 (no result: D1 mod)
CC/C(C)=C1\SC(N2CCOCC2)=NC1=O	none (no result: D1 mod)
Cc1ccnc(N2C(=O)OC(C)(C)C2(C)O)c1 (configuration not stated)	none
O=C(CCC1COc2ccccc2O1)NCc1ccccc1 (configuration not stated)	CYP2C19 inhib 59 (no result: D1 mod)
Cc1ccc(C)c(N2CC(=O)N(c3cc(C)ccc3C)CC2=O)c1	none
CCC(C)(C(=O)NC1CCCCC1)N(C(=O)C1CCC(=O)N1)c1ccc(C)cc1 (configuration not stated)	none
Nc1nnc(SCc2cc3c(cc2Cl)OCO3)s1	CYP2C19 inhib 69.7
Cc1ccc(C)c(C(=O)CSc2n[nH]c(C(C)C)n2)c1	D1 mod -5.99
COc1ccccc1CNC(=O)c1cnn2c(C(F)F)cc(C)nc12	CYP2C9 act 2.2, CYP2C19 inhib 61 (no result: D1 mod)
CCOc1ccc(-c2nc(CSCC(=O)NCCN3CCOCC3)c(C)o2)cc1	none
O=C(CCSc1ccccc1)N1CCN(C(=O)c2ccco2)CC1	none
C=CCN1C(=O)/C(=C\c2ccc(Cl)cc2)N=C1SCC(=O)NC1CCCCC1	none (no result: D1 mod)
CC1=CC(C)(C)N(C(=O)CN2C(=O)c3ccccc3C2=O)c2ccccc21	CYP2C9 inhib 87
COC(=O)c1cccc(NC(=O)Cn2cnc3c2c(=O)n(C)c(=O)n3C)c1	CYP2C9 inhib 60.6
O=C(NC1CCCCC1)N1CCN(c2ccccc2)CC1	none (no result: CYP2C9 act, CYP2C19 activ, D1 mod, CYP2C9 inhib, CYP2C19 inhib)
Nc1cc(N)c(OCC(F)(F)F)cc1OCC(F)(F)F	CYP2C9 inhib 55, CYP2C19 inhib 74
CCN(CCCNC(=O)C1CCN(S(=O)(=O)c2c(C)[nH]c(=O)[nH]c2=O)CC1)c1cccc(C)c1	CYP2C19 inhib 54 (no result: D1 mod)
COC(=O)c1ccc(COc2cc(O)c3c(c2)OC(C)(C)CC3=O)cc1	CYP2C19 inhib 51
COc1ccc(-n2c(SC(CN3CCCCC3)CN3CCCC3=O)nc3ccccc3c2=O)cc1 (configuration not stated)	CYP2C9 inhib 65, CYP2C19 inhib 61 (no result: D1 mod)
Cc1ccc(CNC(=O)CCS(=O)(=O)c2ccc(Br)s2)cc1	none (no result: D1 mod)
O=C(OCc1c(Cl)cccc1Cl)c1cnccn1	none (no result: D1 mod)
COc1ccc(-c2cc3ccccc3n2CC(O)Cn2nc(C)cc2C)cc1 (configuration not stated)	CYP2C9 inhib 100, CYP2C19 inhib 99 (no result: D1 mod)
Cc1c(C#N)c2ccccc2n1CC(=O)NCc1cccnc1	CYP2C9 inhib 54.5, CYP2C19 inhib 71.2
Cc1ccnc2nc(C(=O)Nc3ccc(N4CCOCC4)cc3)nn12	CYP2C19 inhib 54 (no result: D1 mod)
O=C1CC(SCc2nc3ccccc3[nH]2)C(=O)N1c1ccc(Cl)cc1 (configuration not stated)	none (no result: D1 mod)
Cc1c(NCc2cc(Cl)cc(Cl)c2O)c(=O)n(-c2ccccc2)n1C	CYP2C9 inhib 85, CYP2C19 inhib 73 (no result: D1 mod)
CCC(C)c1ccc2oc(-c3ccc(NC(=O)Cn4cnc5c(=O)n(C)c(=O)n(C)c54)cc3)nc2c1 (configuration not stated)	none (no result: D1 mod)
Cc1ccc(CNC(=O)c2ccc3c(c2)S(=O)(=O)c2ccccc2C3=O)o1	none (no result: CYP2C9 act, CYP2C19 activ, D1 mod, CYP2C9 inhib, CYP2C19 inhib)
COCCN1C(=O)c2ccccc2C(C(=O)NCCCN2CCCC2=O)C1c1c[nH]c2ccccc12 (configuration not stated)	none (no result: CYP2C9 act, CYP2C19 activ, CYP2C9 inhib, CYP2C19 inhib)
Cc1cc(C)n2nc(SCc3nnc(SCc4ccccc4Cl)s3)nc2n1	none (no result: D1 mod)
N/C(=N\OS(=O)(=O)c1ccc2ccccc2c1)c1ccncc1	CYP2C9 inhib 68 (no result: D1 mod)
c1ccc(CN2CCN(c3nc(NCc4ccco4)c4ccccc4n3)CC2)cc1	CYP2C9 inhib 66.1, CYP2C19 inhib 51.4 (no result: D1 mod)
CCCCOc1ccc(C(=O)Nc2ccncc2)cc1	CYP2C9 inhib 99, CYP2C19 inhib 99
CN1CCc2nc(SCc3ccc(C(C)(C)C)cc3)c(C#N)cc2C1	none (no result: D1 mod)
CC1CN(C(NC(=O)C(C)(C)C)C(Cl)(Cl)Cl)CC(C)O1 (configuration not stated)	none (no result: D1 mod)
COc1ccc(-n2c(SCC(N)=O)nc3nc4c(cc3c2=O)COC(C)(C)C4)cc1	none (no result: hDAT+cocaine, D1 mod)
CCNc1nc(CN2CCOCC2)nc2sc3c(c12)CCC3	none (no result: D1 mod)
O=C1C=C(Nc2ccccc2O)c2ccccc2C1=O	none (no result: D1 mod)
N#Cc1cc(Cl)c(N2CCOCC2)cc1C#N	none
Cc1ccc(C(=O)Nc2ccc3c(c2)CCC3)o1	CYP2C19 inhib 77.6
O=C(O)CC1(c2ccccc2)C(=O)c2ccccc2C1=O	none
CNc1nc(SCc2ccccc2Cl)nc2c1CCCC2	CYP2C9 inhib 90, CYP2C19 inhib 98 (no result: D1 mod)
COc1cccc(-c2ccc(=O)n(CC(=O)Nc3cc4c(cc3NC(C)=O)OCCO4)n2)c1	CYP2C19 inhib 69
N#Cc1cc2c(nc1SCc1ccccc1)CCCCC2	none (no result: D1 mod)
COc1ccc(CNC(=O)c2cc(-c3ccccc3OC)on2)cc1	CYP2C9 act 2.7
COc1ccccc1NC(=O)/C(C#N)=C/C=C/c1ccco1	CYP2C9 act 3 (no result: D1 mod)
O=C(C1CC(c2ccccc2O)=NO1)N1CCc2ccccc2C1 (configuration not stated)	CYP2C19 inhib 62 (no result: D1 mod)
Cc1ccccc1C(=O)c1ccc2c(c1)n(C)c(=O)n2C	CYP2C9 inhib 73.7, CYP2C19 inhib 75.8 (no result: D1 mod)
CN(C)c1nc2sc3c(c2c(=O)n1C)CC(C)(C)OC3	none (no result: D1 mod)
CC(C)CN1CCC(=O)N(CCSc2ccc(Br)cc2)CC1	none (no result: CYP2C9 act, CYP2C19 activ, D1 mod, CYP2C9 inhib, CYP2C19 inhib)
CCN1C(=O)C(O)(CC(=O)c2cc(C)ccc2C)c2ccccc21 (configuration not stated)	none
COc1ccc(C(=O)/C=C/N2CCCCC2)cc1OC	CYP2C9 act 2.6
O=C(Cn1nnc(-c2ccccc2-n2cnnn2)n1)N1CCCCC1	none
